Only a selection was taken, and hits are over-represented in it overall.
Pf Dd2 growth = blocks in vitro growth of P. falciparum Dd2. Potency, µM (titrated, usually from 28.9 µM), for the others: at the top dose activity, negative = inhibition, actives largely listed as inhibitors. 120,000 compounds, 4.3% hits. P. falciparum Dd2 growth, SYBR Green, 72 h; active means well fitted inhibition curve with a large enough effect;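 further: plate controls were DMSO vehicle for no effect and reference drug for full effect; nearly all actives have a fitted effect of over 65% in size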
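Infected erythrocytes (Dd2, 0.3% parasitemia, 2.5% hematocrit final) are added to compound in RPMI-1640/Albumax II medium, grown 72 h at 37C in low oxygen, then lysed with saponin/Triton-X containing SYBR Green and read by fluorescence.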
* = called active by the depositor; i = inactive; ! = not active in a repeat; [ ] = another dose, or the depositor's remark. Potency means the concentration at half of the fitted maximal effect.

SMILES	Pf Dd2 growth
Cc1nnn2c(C(=O)Nc3ccc(Cl)cc3Cl)cccc12	6%[44.1 µM]
CC(=O)Nc1ccc(CN2CCc3nc(C(C)C)nc(-c4ccc(Cl)cc4)c3CC2)cc1	1.1µM*
CCOc1ccc(NC(=O)COc2cccc(-c3nnc4n3CCCC4)c2)cc1	2.8µM*
CN(CCc1ccccn1)[C@H]1[C@@H]2OC[C@@H](O2)[C@@H](NCc2ccccc2O)[C@@H]1O	i
COCC1CN(C2CCC2)CC12CCN(C(=O)c1cccc(C#N)c1)CC2 (stereo not given)	-23%
CC(C)(C)OC(=O)N1CC(NCc2cccc3c2OCO3)C1	-15%[44.1 µM]
CN1CCN(C(CNC(=O)C(=O)Nc2cccc(Cl)c2)c2ccc3c(c2)OCO3)CC1 (stereo not given)	7.1µM*
O=[S+]([O-])(c1cccc(C(F)(F)F)c1)N1CCCC2(CC(c3ccccc3)=NO2)C1 (stereo not given)	10%
CNC(=O)[C@@H]1CN(C(=O)c2cc3ccc(OC)cc3[nH]2)C[C@H]1C1CCN(C)CC1	10%
CCCN(CCC)C(=O)CC1=CSC2=NC(CC)=C(C(=O)OC)C(c3cccc(F)c3)N12 (stereo not given)	2.2µM*
O=C(NCc1ccc(F)cc1)C1CCc2nnc(C3CCN([S+](=O)([O-])c4ccccc4)CC3)n21 (stereo not given)	6%
CSc1cccc(NC(=O)O[C@@H]2CC[C@]3(C)C(CC[C@@H](O)[C@H]3CC(=O)NCc3ccccc3)[C@]2(C)CO)c1 (stereo not given in full)	11µM*
Cc1cccc(C(=O)N2C(C(=O)NCc3ccccc3)COC23CCC(C)CC3)c1 (stereo not given)	i
COc1ccc(-c2ccnc(N[C@H]3CO[C@H]4[C@@H]3OC[C@H]4OC(=O)Nc3ccc(C(C)=O)cc3)n2)cc1	5.6µM*
CC(=O)c1c(C)nn(CC(=O)NC2CC(c3nnc(CN(C)C)n3C)C2)c1C (stereo not given)	-4%
CC(=O)c1ccc(NC(=O)N2C[C@@H]3C[C@H](C2)c2ccc(NC(=O)c4cccs4)c(=O)n2C3)cc1	-2%
Cc1nnc(N2CCN(C(=O)NCCC(C)C)CC2)c2nn(-c3ccc(Cl)cc3)c(C)c12	1%
COCC(=O)N(C1CCOCC1)C1CCN(C(=O)c2ccccc2OC(F)(F)F)CC1	-28%
COc1ccccc1CNC[C@H]1Cn2c(-c3cccc(Cl)c3)cnc2CO1	13µM*
CN1CCN(S(=O)(=O)c2ccc(F)cc2)CC12CCNC(=O)CC2 (stereo not given)	-18%
O=C(c1ccc2nc[nH]c2c1)N1CCC(CO)(CCCc2ccccc2)CC1	13%
CCc1ccccc1NC(=O)Cn1c(=O)n(Cc2ccccc2)c(=O)c2c(C)c(C(=O)N(C)C)sc21	4.5µM*
CNC(=O)c1noc([C@@H]2CC(F)(F)CN2Cc2ccc[nH]2)n1	14%
Cc1ccc(-c2noc([C@@H]3C[C@H](NC(=O)Nc4ccc(Cl)cc4)CN3C)n2)cc1	-8%[44.1 µM]
Cc1cccc(-c2nc(SCCCOc3ccc(Cl)c(C)c3)n3[nH]c(=O)cc3n2)c1	i
SMILES	Pf Dd2 growth
COc1ccc(CCC(=O)N2CCC3(CC2)CC(Cc2nc(-c4cnccn4)no2)CCO3)cc1 (stereo not given)	i
Cn1c(CNC(=O)C2Cn3cccc3C(=O)N2Cc2cccnc2)nc2ccccc21 (stereo not given)	i
Cc1ccc(C2=Nc3ccccc3N(CC(=O)Nc3cccc(F)c3)C(=O)C2)cc1C	8.9µM*
Cc1nc(C(C)C)sc1C(=O)N[C@H]1C[C@H]2CN(C)CCN2C1	2%
CCC1c2nccn2CCCN1C(=O)COC (stereo not given)	29%
COC(=O)c1ccc(NC(=O)C(=O)NCC(c2cccnc2)N2CCN(c3ccccc3)CC2)cc1 (stereo not given)	-10%
CCNC(=O)c1ccc(-n2c(-c3ccccc3)cc3c2CCCCC3)cc1	-2%
Cn1nccc1C(=O)N1CCC2(CC1)CC(N(Cc1ccc(F)cc1)C1CC1)CCO2 (stereo not given)	-22%
COCCc1noc([C@@H]2CC(F)(F)CN2C(=O)Cc2ccncc2)n1	26%
NC(=O)CN1C(=O)CO[C@H]2CN(Cc3ccccc3F)C[C@H]21	6%[44.1 µM]
Cc1[nH]cnc1CN1CCNc2cc(-c3ccccc3)ncc2C1	i
O=C(Nc1ccc2nc(SCCOc3ccccc3)sc2c1)c1ccccc1F	2%
COc1ccc(OCC(=O)Nc2cc(-c3nc4ccccc4s3)ccc2C)cc1	3%
O=C(c1ccccc1)N1CCNc2cnc(Nc3cccc(F)c3)nc2C1	i
O=C(Cc1cccc(F)c1)N1CCC(Cc2nc(C3CCOCC3)no2)CC1	55%
N#Cc1cccc(NC(=O)CN2C(=O)NC(c3ccc(Cl)cc3)C3=C2COC3=O)c1 (stereo not given)	-24%
COC[C@@H]1CN(C(=O)Cn2nc(C)cc2C)C[C@H]1c1nc(C2CC2)no1	12%
Nc1nccc(N2CCN(Cc3ccccc3F)C(CCO)C2)n1 (stereo not given)	-11%
COc1cccc(C(=O)N2CCOCC2CC(=O)N2CCNC(=O)C2)c1 (stereo not given)	9%
CCOc1ccccc1C(=O)N1CCc2nn(Cc3ccccc3)c(=O)n2CC1	-5%
COc1ccccc1-c1ccc(CN2CCCC(c3nc4ccc(F)cc4c(=O)[nH]3)C2)cc1 (stereo not given)	8.9µM*!
O=C([C@@H]1C[C@H](F)CN1S(=O)(=O)c1cccc(Cl)c1)N1CCc2ccccc2C1	23%
Cc1ccc(C(=O)N2CCCC3(CN[S+](=O)([O-])c4ccccc4N3)C2)cc1 (stereo not given)	1%
CC(C)c1noc([C@@H]2C[C@H]3C(=O)NCCCCCCN(C(=O)c4ccncc4)[C@H]3C2)n1	-12%
O=C(NC1CCCN(c2nc3ncccc3o2)C1)c1ccc(Cl)nc1 (stereo not given)	-13%
SMILES	Pf Dd2 growth
Cc1cn2nc(C(=O)Nc3ccc(F)c(C)c3)cc2c(N2CCSCC2)n1	-28%
CCOC(=O)N1CCc2c(sc3c2c(=O)n(-c2ccccc2)c(=O)n3CC(=O)Nc2ccc(OC)cc2OC)C1	4.5µM*
CC1=C[C@@H](CNC(=O)CCC(=O)O)[C@H](C(C)C)C[C@H]1Cc1nc2ccc(C)cc2[nH]1	3%[44.1 µM]
Cc1ccc(C)c(Cn2c(=O)n(Cc3ccc4c(c3)OCO4)c(=O)c3oc4ccccc4c32)c1	37%
CCOc1ccccc1C1C(C(=O)Nc2ccccc2)=C(C)Nc2nc(-c3ccccc3)nn21 (stereo not given)	-19%
CNC(=O)CCNc1c(-c2cccc(F)c2)nc2cnccn12	i
COc1cccc(N2CCN(C(=O)CCc3conc3-c3ccccc3)CC2)c1	-12%
COc1ccc(C2Cn3cnc(-c4nc(-c5ccc(OC(C)C)cc5)no4)c3CO2)cc1 (stereo not given)	11µM*
CCN(CC)CCCNc1cc(-c2ccccc2)nc(C)n1	-27%
CCn1ncc(NC(=O)Cn2cc(-c3ncnc4ccsc34)cn2)n1	-8%
O=C1[C@@H]2C[C@@H](CN2C(=O)C2CC2)Oc2ccccc2N1Cc1ccc(OC(F)(F)F)cc1	i
COc1ccc(Nc2ncc3c(n2)CCN(Cc2cc(Br)cs2)C3)c(OC)c1	46%
CCC(C)NC(=O)C1COC2(CCN(C(=O)C3CCC3)CC2)N1C(=O)c1ccc(OC)cc1 (stereo not given)	-27%
CCn1cnnc1CC1CCCN(C(=O)Nc2cccc(C)c2)C1 (stereo not given)	i
CCOC(=O)Cc1csc(NC(=O)C2CC(=O)N(c3n[nH]c4ccccc34)C2)n1 (stereo not given)	-10%
O=C(NCC(c1cccnc1)N1CCOCC1)C(=O)Nc1ccc(F)cc1 (stereo not given)	9%
Cn1ccnc1C(=O)N1CC2CC(C1)[C@H]1CCCC(=O)N1C2 (stereo not given in full)	7%
COc1ncccc1-c1cc2c(nc1-c1ccccc1)nc(C(=O)NCCN(C)C)n2C	i
COC(=O)N1CCC(c2nn(-c3ccc(OC)cc3)c(=O)[nH]2)CC1	i

Screens as filed in PubChem.
